# In PubChem BioAssay:
# The source made the active and inactive calls. Unless noted, no rule for the calls is given here.
# Assays:
# [1] = compound effects on lung adenocarcinoma cell viability – A549, calcein-AM fluorescence, 48 h, basal, profiling panel (AID 1162); details: higher = more signal; also: test concentration not given here
# [2] = compound effects on differentiated 3T3-L1 adipocyte viability – cell-based, 3T3-L1 adipocytes, calcein-AM fluorescence, 48 h, basal, profiling panel (AID 1163); details: 3T3-L1 adipocytes viability, higher = more signal; also: test concentration not given here
# [3] = compound effects on hepatocellular carcinoma cell viability – HepG2, calcein-AM fluorescence, 48 h, basal, profiling panel (AID 1164); details: higher = more signal; also: test concentration not given here
# [4] = compound effects on multiple myeloma cell viability – MM1S, calcein-AM fluorescence, 48 h, basal, profiling panel (AID 1165); details: higher = more signal;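 also: viability of MM1S multiple myeloma cells under basal unstimulated conditions; test concentration not given here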
# [5] = calcein-AM signal in unstimulated myeloma cells – cell-based, calcein-AM fluorescence, 48 h, PK04 Diversity Set, profiling panel (AID 1166); details: RPMI8226 myeloma viability, higher = more signal;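 also: cells grown under basal conditions without added stimulus; test concentration not given here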
# [6] = JC-1 mitochondrial signal, unstimulated HepG2 cells – cell-based, JC-1 fluorescence, 24 h, 100 nL compound, profiling panel (AID 1167); details: HepG2 mitochondrial potential, higher = more signal; also: test concentration not given here
# [7] = JC-1 mitochondrial signal, unstimulated adipocytes – cell-based, JC-1 fluorescence, 3T3-L1 adipocytes, 24 h, 100 nL compound, profiling panel (AID 1168); details: JC-1 mitochondrial fluorescence, higher = more signal, called active from +8 up or from −8 down; also: test concentration not given here
# [8] = JC-1 mitochondrial signal, unstimulated myeloma cells – cell-based, JC-1 fluorescence, RPMI8226, 24 h, 100 nL compound, profiling panel (AID 1169); details: JC-1 mitochondrial potential fluorescence, higher = more signal; also: test concentration not given here
# [9] = JC-1 mitochondrial signal, unstimulated MM1S myeloma – cell-based, JC-1 fluorescence, 24 h, 100 nL compound, profiling panel (AID 1170); details: MM1S mitochondrial potential, higher = more signal; also: test concentration not given here
# [10] = resazurin metabolic signal in A549 cells – cell-based, resazurin fluorescence, 24 h, PK04 Diversity Set, profiling panel (AID 1171); details: A549 viability, higher = more signal, called active from +8 up or from −8 down; also: test concentration not given here
# [11] = resazurin metabolic signal in HepG2 cells – cell-based, resazurin fluorescence, 24 h, PK04 Diversity Set, profiling panel (AID 1172); details: HepG2 viability, higher = more signal; also: test concentration not given here
# [12] = budding yeast growth changes without added modifier – OD600, strain BY4716, 24 h, basal condition, primary screen (AID 1173); details: S. cerevisiae BY4716 growth, OD600, 24 h; higher = more signal, called active from +8 up or from −8 down
# [13] = viability profiling in MM1S myeloma cells – cell-based, resazurin fluorescence, basal, 24 h, PK04 Diversity Set, profiling panel (AID 1174); details: higher = more signal, called active from +8 up or from −8 down; also: test concentration not given here
# [14] = target: Dihydroorotate dehydrogenase (quinone), mitochondrial (Plasmodium falciparum (isolate 3D7)) (UniProt Q08210); assay: inhibition of P. falciparum DHODH – biochemical, C-terminal His tag, absorbance 600 nm, primary screen (AID 1175); details: PfDHODH enzyme, DCIP absorbance 600 nm; higher = more signal, called active from +8 up or from −8 down;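 also: recombinant parasite enzyme with a five histidine tag at its C terminus; test concentration not given here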
# [15] = inhibition of PAO1 biofilm formation – strain PAO1, LB-PBS medium, absorbance 600 nm, primary screen (AID 1176); also: test concentration not given here; details: P. aeruginosa PAO1 growth/biofilm, A600, 12 h; higher = more signal
# [16] = growth modulation of vineyard yeast isolate – strain RM11-1a, OD600, basal, 24 h, primary screen (AID 1177);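 also: cultures grown under basal conditions with no added stressor; test concentration not given here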; details: S. cerevisiae RM11-1a growth, OD600, 24 h; higher = more signal, called active from +8 up or from −8 down
# [17] = growth of efflux-deficient E. coli DRC39 – strain DRC39, OD650, 24 h, E. coli filamentation inducers, primary screen (AID 1178);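 also: growth measured as culture turbidity by optical density at 650 nm; test concentration not given here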; details: E. coli DRC39 acrAB, higher = more signal, called active from +8 up or from −8 down
# [18] = growth of efflux-deficient E. coli DRC39 – strain DRC39, OD650, 48 h, E. coli filamentation inducers, primary screen (AID 1179);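 also: screen aims at cell division blockers that make cells filament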; details: E. coli DRC39 delta-acrAB growth, higher = more signal, called active from +8 up or from −8 down
# [19] = viability profiling in RPMI8226 myeloma cells – cell-based, resazurin fluorescence, basal, 24 h, PK04 Diversity Set, profiling panel (AID 1180); details: higher = more signal;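 also: RPMI8826 multiple myeloma cell line at 5000 cells per well; test concentration not given here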
# [20] = target: E3 ubiquitin-protein ligase XIAP (Homo sapiens) (UniProt P98170); assay: small molecules binding XIAP protein – biophysical, small-molecule microarray, fluorescence 635 nm, primary screen (AID 1181); details: higher = more signal;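 also: score merges 667 nm emission and signal to noise over triplicate slides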
# E3 ubiquitin-protein ligase XIAP (Homo sapiens), sequence (P98170 whole entry, looked up): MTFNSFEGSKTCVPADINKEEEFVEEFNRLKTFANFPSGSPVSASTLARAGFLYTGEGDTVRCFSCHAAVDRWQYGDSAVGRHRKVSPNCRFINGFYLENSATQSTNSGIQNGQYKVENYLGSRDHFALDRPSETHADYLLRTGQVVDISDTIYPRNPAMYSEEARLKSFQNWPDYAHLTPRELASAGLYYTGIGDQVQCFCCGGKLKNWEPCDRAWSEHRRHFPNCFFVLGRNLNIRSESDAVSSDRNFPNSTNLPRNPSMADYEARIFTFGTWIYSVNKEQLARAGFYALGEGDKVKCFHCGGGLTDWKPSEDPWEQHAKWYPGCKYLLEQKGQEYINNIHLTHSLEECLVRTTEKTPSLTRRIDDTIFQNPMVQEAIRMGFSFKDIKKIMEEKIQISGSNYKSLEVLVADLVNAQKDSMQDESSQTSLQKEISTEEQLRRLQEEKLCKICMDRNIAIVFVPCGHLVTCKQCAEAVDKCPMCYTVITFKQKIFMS
# Dihydroorotate dehydrogenase (quinone), mitochondrial (Plasmodium falciparum (isolate 3D7)), sequence (Q08210 whole entry, looked up): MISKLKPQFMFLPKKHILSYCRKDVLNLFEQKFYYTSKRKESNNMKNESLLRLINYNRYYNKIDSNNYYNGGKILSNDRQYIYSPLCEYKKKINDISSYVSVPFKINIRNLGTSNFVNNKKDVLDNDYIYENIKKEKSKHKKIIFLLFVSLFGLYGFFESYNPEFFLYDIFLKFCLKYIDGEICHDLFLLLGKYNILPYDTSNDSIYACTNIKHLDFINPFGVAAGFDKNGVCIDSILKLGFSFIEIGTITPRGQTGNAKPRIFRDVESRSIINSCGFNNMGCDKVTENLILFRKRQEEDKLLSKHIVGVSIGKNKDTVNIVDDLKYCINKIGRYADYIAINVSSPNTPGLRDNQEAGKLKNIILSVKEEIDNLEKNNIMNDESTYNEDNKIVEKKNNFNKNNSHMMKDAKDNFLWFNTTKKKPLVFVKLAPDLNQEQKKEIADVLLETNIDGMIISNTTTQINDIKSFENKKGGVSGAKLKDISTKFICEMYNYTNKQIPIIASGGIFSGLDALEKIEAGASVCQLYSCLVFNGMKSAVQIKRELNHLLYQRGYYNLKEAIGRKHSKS
SMILES,z-score [1],z-score [2],z-score [3],z-score [4],z-score [5],z-score [6],z-score [7],z-score [8],z-score [9],z-score [10],z-score [11],z-score [12],z-score [13],composite z-score [14],z-score [15],z-score [16],z-score [17],z-score [18],z-score [19],composite z-score [20]
Cc1ccccc1/C=C/C=O,1.59,-0.345,0.93,-0.499,0.0415,1.65,1.39 (inactive),0.426,-0.962,-0.122 (inactive),0.779,-1.94 (inactive),0.971 (inactive),-0.464 (inactive),-0.0902 (inactive),-0.412 (inactive),1.23 (inactive),1.45 (inactive),1.36,-0.141
O=C1NC(=O)C2C1C=CC(C(O)c1cccs1)N2Nc1ccccn1 (stereo not given),1.74,-0.508,0.714,0.119,1.13,0.674,0.112 (inactive),0.268,0.0729,-1.06 (inactive),-0.687,0.0408 (inactive),-1.71 (inactive),0.566 (inactive),0.916 (inactive),0.623 (inactive),-0.0795 (inactive),0.0691 (inactive),0.398,0.174
COCCCNC(=O)[C@@]1(Sc2ccc(C)cc2)CC(=O)N(Cc2ccccc2)[C@@H]1c1ccc(CO)cc1,-0.837,0.0417,-0.543,-0.0185,0.381,-0.658,-0.265 (inactive),0.216,-1.38,1.28 (inactive),0.802,0.0695 (inactive),0.495 (inactive),-0.0163 (inactive),0.366 (inactive),-0.194 (inactive),0.234 (inactive),0.127 (inactive),1.01,-0.0492
CC(C)C(CO)N1C(=O)[C@@H]2[C@H]3C(=O)OCC=C[C@H]3OC23C=CCN(c2ccc4ccccc4c2)C(=O)[C@@H]13 (stereo not given in full),-0.339,0.126,0.21,0.88,-1.02,-0.124,0.106 (inactive),-0.651,1.1,0.156 (inactive),-0.128,0.485 (inactive),0.112 (inactive),0.958 (inactive),-0.497 (inactive),1.24 (inactive),0.483 (inactive),0.347 (inactive),0.133,-0.0476
